# Test results: ChEMBL document CHEMBL2218924, “A broad activity screen in support of a chemogenomic map for kinase signalling research and drug discovery” (Biochem J, 2013)
# What was measured:
# [1] = biological target: Tyrosine-protein kinase SYK (Homo sapiens) (UniProt P43405); conditions: at 10 µM
# [2] = biological target: T1, Mitogen-activated protein kinase kinase kinase 7 (Homo sapiens) (UniProt O43318); conditions: at 1 µM
# T1 sequence (whole entry): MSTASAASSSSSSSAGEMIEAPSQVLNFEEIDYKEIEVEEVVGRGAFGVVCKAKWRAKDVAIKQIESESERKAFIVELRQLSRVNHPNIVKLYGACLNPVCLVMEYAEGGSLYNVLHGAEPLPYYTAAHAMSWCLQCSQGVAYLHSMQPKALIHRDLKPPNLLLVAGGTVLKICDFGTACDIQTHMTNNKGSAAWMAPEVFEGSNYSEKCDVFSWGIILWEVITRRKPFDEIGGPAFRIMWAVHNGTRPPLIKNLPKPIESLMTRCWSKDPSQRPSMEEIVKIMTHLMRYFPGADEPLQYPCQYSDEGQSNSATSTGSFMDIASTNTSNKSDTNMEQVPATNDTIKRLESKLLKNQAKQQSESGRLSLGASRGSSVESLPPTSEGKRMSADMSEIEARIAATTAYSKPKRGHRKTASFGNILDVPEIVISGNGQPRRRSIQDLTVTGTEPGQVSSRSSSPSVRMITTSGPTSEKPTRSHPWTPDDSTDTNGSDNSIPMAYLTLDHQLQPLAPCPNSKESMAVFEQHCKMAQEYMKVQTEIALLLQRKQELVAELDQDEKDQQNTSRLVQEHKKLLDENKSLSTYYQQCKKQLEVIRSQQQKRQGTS
# [3] = biological target: T1, Mitogen-activated protein kinase kinase kinase 7 (Homo sapiens); conditions: at 10 µM
# [4] = biological target: T2, Serine/threonine-protein kinase TAO1 (Homo sapiens) (UniProt Q7L7X3); conditions: at 1 µM
# T2 sequence (whole entry): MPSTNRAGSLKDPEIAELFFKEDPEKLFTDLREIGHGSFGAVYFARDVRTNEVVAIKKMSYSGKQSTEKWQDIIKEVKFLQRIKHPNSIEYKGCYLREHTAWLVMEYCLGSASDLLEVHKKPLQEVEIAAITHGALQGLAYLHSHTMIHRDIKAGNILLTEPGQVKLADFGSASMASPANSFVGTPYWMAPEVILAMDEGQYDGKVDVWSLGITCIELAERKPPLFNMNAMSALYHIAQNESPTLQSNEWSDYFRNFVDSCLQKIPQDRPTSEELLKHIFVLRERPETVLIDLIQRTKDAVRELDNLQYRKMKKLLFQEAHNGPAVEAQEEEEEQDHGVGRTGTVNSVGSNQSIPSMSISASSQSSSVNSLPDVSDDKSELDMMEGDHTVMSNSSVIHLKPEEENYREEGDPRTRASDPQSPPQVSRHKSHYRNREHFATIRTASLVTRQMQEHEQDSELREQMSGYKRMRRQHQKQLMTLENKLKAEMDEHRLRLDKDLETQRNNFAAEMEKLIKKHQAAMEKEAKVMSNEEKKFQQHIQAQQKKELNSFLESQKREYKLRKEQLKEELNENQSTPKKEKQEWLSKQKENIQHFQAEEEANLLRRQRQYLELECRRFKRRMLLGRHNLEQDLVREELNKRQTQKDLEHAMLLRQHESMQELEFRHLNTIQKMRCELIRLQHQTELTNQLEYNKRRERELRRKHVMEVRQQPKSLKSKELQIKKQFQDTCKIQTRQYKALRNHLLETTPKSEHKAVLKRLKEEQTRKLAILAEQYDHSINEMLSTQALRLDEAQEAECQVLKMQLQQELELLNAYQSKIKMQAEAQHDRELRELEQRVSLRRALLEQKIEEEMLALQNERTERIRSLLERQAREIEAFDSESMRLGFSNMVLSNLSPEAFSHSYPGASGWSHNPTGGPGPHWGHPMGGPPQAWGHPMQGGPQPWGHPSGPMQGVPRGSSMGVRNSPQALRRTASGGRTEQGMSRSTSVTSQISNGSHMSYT
# [5] = biological target: T2, Serine/threonine-protein kinase TAO1 (Homo sapiens); conditions: at 10 µM
# [6] = biological target: T3, Serine/threonine-protein kinase TAO2 (Homo sapiens) (UniProt Q9UL54); conditions: at 1 µM
# T3 sequence (whole entry): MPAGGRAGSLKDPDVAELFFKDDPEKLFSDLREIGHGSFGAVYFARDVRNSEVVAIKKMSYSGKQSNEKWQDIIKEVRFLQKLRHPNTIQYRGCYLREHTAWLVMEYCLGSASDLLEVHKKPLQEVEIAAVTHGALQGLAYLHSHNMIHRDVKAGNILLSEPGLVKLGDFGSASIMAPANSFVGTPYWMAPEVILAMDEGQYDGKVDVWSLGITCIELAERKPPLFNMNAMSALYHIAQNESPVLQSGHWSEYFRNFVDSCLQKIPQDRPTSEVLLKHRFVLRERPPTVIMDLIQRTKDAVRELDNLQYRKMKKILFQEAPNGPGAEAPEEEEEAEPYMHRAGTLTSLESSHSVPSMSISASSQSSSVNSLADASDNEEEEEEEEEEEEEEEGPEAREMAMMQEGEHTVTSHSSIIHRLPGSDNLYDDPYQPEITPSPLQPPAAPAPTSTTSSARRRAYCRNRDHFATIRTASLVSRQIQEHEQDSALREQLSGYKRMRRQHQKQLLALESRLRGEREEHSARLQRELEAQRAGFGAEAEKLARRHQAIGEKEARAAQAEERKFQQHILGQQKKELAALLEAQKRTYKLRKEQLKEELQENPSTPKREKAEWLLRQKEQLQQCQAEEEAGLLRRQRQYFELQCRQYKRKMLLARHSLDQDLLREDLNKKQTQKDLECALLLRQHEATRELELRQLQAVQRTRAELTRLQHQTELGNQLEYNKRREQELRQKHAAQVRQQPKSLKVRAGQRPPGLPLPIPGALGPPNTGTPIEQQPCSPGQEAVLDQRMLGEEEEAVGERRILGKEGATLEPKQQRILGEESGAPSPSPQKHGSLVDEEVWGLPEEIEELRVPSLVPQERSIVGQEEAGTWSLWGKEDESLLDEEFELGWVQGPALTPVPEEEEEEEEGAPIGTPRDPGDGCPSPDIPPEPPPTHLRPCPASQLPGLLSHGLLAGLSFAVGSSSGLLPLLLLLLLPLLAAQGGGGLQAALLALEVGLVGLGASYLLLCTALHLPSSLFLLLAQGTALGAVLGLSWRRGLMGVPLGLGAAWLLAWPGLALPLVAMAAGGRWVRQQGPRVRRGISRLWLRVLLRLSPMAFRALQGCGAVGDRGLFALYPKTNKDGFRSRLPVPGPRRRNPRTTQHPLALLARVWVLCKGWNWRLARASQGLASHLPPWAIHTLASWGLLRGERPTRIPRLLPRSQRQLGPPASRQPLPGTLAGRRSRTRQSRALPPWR
# [7] = biological target: T3, Serine/threonine-protein kinase TAO2 (Homo sapiens); conditions: at 10 µM
# [8] = biological target: T4, Serine/threonine-protein kinase TAO3 (Homo sapiens) (UniProt Q9H2K8); conditions: at 1 µM
# T4 sequence (whole entry): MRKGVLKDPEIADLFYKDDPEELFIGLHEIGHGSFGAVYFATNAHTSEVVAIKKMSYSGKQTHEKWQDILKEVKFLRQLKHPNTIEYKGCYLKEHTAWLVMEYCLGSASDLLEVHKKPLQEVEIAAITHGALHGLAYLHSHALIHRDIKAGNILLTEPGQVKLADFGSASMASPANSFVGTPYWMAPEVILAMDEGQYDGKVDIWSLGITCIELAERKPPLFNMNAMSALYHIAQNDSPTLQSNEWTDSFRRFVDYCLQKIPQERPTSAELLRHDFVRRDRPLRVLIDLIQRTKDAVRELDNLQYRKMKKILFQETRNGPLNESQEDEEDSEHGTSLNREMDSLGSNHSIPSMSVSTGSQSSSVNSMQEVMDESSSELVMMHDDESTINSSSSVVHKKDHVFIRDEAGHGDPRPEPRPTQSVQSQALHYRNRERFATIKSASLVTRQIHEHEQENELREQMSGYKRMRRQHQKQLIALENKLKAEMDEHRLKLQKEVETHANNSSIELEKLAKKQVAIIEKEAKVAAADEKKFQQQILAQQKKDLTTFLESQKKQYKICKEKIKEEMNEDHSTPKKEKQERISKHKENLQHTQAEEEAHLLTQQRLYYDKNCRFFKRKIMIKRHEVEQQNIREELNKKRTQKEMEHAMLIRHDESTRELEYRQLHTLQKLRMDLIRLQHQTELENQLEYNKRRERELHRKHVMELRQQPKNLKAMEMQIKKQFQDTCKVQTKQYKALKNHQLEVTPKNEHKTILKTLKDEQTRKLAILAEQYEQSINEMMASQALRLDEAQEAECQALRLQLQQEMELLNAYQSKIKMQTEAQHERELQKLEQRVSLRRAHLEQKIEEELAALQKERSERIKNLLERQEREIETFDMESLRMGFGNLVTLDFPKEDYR
# [9] = biological target: T4, Serine/threonine-protein kinase TAO3 (Homo sapiens); conditions: at 10 µM
# [10] = biological target: T5, Serine/threonine-protein kinase TBK1 (Homo sapiens) (UniProt Q9UHD2); conditions: at 1 µM
# T5 sequence (whole entry): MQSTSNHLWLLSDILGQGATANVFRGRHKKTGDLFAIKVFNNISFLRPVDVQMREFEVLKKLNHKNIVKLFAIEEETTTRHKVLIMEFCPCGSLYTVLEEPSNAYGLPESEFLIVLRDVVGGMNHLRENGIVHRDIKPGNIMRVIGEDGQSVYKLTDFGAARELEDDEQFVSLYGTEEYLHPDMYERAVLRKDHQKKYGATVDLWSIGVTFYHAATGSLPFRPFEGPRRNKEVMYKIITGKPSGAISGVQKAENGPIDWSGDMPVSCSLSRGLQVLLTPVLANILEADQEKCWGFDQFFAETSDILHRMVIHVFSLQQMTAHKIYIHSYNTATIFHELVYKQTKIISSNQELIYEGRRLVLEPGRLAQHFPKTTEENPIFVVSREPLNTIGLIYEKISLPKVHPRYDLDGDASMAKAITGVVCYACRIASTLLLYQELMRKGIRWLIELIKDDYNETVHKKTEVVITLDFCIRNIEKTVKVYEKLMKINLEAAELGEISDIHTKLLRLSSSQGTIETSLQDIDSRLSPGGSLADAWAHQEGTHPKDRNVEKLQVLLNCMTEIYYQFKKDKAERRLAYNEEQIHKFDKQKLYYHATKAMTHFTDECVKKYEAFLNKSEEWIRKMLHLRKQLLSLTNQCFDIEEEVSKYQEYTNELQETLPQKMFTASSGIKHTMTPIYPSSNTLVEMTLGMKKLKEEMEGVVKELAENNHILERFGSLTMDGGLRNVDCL
structure (smiles),measurement,setting,value
CN(C)c1ccc(/C=C2\C(=O)Nc3ccccc32)cc1,residual activity,[1],91%
same,residual activity,[2],100%
same,residual activity,[3],81%
same,residual activity,[4],113%
same,residual activity,[5],90%
same,residual activity,[6],99%
same,residual activity,[7],89%
same,residual activity,[8],100%
same,residual activity,[9],91%
same,residual activity,[10],81%
